Screening data deposited in PubChem BioAssay by National Center for Advancing Translational Sciences (NCATS).
The list is not random: actives were taken first. Their share in the collection is about 2.4%.
D2 antag: D2 dopamine receptor (human) antagonism; inhibition, % at 10 µM; HEK293 TREx D2 cells, calcium flux, dopamine EC80; hit rate 2% among 340,000; AID 485344; in the data active = inhibition above about 30%; inactive = below that, where a call was filed; note: 0% is about no effect
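Overnight-induced (tetracycline, 30 C) HEK293 T-REx cells carrying force-coupled D2 receive a no-wash calcium dye, then compound, then EC80 dopamine at 180 s; signals are read kinetically throughout.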
D2 PAM-1: human D2 receptor positive allosteric modulation; P14416; DiscoveRx D2 beta-arrestin cells, luminescence, 90 min; 100% = 57 uM dopamine signal; potentiation, % (concentration not given with the values); hit rate 0.23% among 360,000; in the data active = potentiation above about 50%; inconclusive = mostly about 30% to 49%
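PathHunter beta-arrestin assay in DiscoveRx D2 cells. Compounds were added with an EC20 of dopamine (50 nM final) for 90 min at 37 deg C. Luminescence was read 1 h after detection reagent, with 57 uM dopamine as the EC100 control.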
D2 PAM-2: positively modulates the human D2 dopamine receptor allosterically | hit rate 0.34% among 340,000 | potentiation, % at 10 µM | P14416 | HEK293 T-REx D2, calcium flux, EC20 dopamine potentiation;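 active = potentiation over 3 SD above the plate norm, cut at about 30% in these data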; note: 0% is about no effect
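Potentiation of an EC20 dopamine calcium response measured kinetically over 180 s, after a preceding 180 s compound-only read flagging agonists. Cells: inducible Hek293 Trex D2 line, 4000/well, cultured overnight at 30 C before dye loading.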
D2 ag-1: agonists of human D2 dopamine receptor (beta-arrestin). P14416. DiscoveRx PathHunter D2 beta-arrestin, luminescence, 90 min; 100% = 57 uM dopamine signal. activation, % (no concentration beside the values). hit rate 0.084% among 360,000. AID 624465; in the data active = activation above about 40%; inconclusive = between about 15% and that limit
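Agonist mode: compounds alone added to overnight-plated D2 PathHunter cells for 90 min at 37 C, with 57 uM final dopamine (EC100) defining full response. Beta-arrestin recruitment detected by chemiluminescent reagent, read after 1 h at ambient temperature.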
D2 ag-2: D2 dopamine receptor (human) agonism | P14416 | AID 485358 | activation, % at 2 µM | hit rate 0.53% among 340,000 | HEK293 T-REx D2 cells, calcium flux agonist mode;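 active = activation over 3 SD above normal in the single-dose calcium agonist read, cut at about 30% in these data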; note: 0% is about no effect
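Agonism is scored from calcium flux in a force-coupled, inducible HEK293 cell line expressing D2, read kinetically for 180 s after compound addition against dopamine controls.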
D3 arrestin ag: activates human D3 dopamine receptor beta-arrestin recruitment; DiscoveRx D3 beta-arrestin cells, luminescence, 90 min; hit rate 4% among 2,300; shares compounds with D2 ag-2; Potency, µM (titrated, usually from 76.9 µM), for inactives: at the top dose activation, hits mostly activators;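 note: potency is the fitted concentration of half-maximal effect; 100% = dopamine control response; nearly all actives have a fitted effect of over 70% in size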
Target sequence (P35462 whole entry, looked up): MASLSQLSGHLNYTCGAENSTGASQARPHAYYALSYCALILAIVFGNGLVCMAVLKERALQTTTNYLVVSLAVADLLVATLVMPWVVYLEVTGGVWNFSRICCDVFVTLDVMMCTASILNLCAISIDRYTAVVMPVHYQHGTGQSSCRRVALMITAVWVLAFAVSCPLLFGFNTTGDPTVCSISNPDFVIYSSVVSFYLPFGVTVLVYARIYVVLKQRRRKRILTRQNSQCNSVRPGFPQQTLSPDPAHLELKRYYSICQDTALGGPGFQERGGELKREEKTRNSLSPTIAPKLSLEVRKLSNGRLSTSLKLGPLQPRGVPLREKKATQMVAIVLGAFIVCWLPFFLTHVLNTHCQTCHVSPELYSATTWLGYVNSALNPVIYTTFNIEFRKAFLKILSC
D2 ag-3: counter-screen for D3 agonists: human D2 dopamine receptor agonism; hit rate 5.9% among 2,300; AID 720507; Potency, µM (doses to about 76.9 µM), for the others: top-dose activation, actives largely listed as activators; shares compounds with D2 ag-2; DiscoveRx PathHunter D2 beta-arrestin, luminescence, 90 min; response scale: percent relative to full dopamine signal; note: potency is the fitted concentration of half-maximal effect; % of control where 0% means no effect; nearly all actives have a fitted effect of over 70% in size
* marks the source's active call; other numbers are inactive results; ? = inconclusive; . = not tested or not shown. Unless noted, calls come from the whole dose curve; as a rule, active = well fitted activation curve with a large enough effect; inconclusive = small, poorly fitted or top-dose-only effect; inactive = flat fitted curve, though single readings scatter.

SMILES	D2 antag	D2 PAM-1	D2 PAM-2	D2 ag-1	D2 ag-2	D3 arrestin ag	D2 ag-3
COc1cc(C(C)=O)ccc1OCC(O)CN1CCN(c2ccc(F)cc2)CC1 (stereo unspecified)	40*	-5	-15	-1	41*	8%	5%
CCc1ccc(NC(=O)CC2C(=O)N(c3cccc(OC)c3)C(=O)N2Cc2ccco2)cc1 (stereo unspecified)	.	.	-4	.	0	.	.
Cc1ccc(NC(=O)CCn2c(=O)[nH]c3ccsc3c2=O)cc1	11	3	17	-3	0	.	.
Cc1ccc(C)n1CCN1CCN(C(=O)c2ccco2)CC1	3	-29	7	6	25	4%	9%
CCc1ccc(NC(=O)c2sc3nc(C)c(C(=O)Nc4ccc(C)cc4C)c(-c4ccco4)c3c2N)cc1	.	.	-2	.	8	.	.
C=Cn1cc[n+](CC(=O)c2ccc(Br)cc2)c1	8	-16	3	2	1	.	.
O=C(NCCS(=O)(=O)N1CCN(c2ccccc2F)CC1)c1ccco1	-3	10	-3	-1	-1	.	.
COc1ccc(S(=O)(=O)NCc2ccc(C(=O)NCc3ccccc3)cc2)cc1	.	.	18	.	-1	.	.
CCCCN(C(=O)c1c(CC)noc1C)c1c(N)n(CC(C)C)c(=O)[nH]c1=O	2	15	-8	2	0	.	.
CC(=O)C(Cc1ccccc1)NC(=O)CN1CCc2ccccc2C1 (stereo unspecified)	7	-15	-8	-2	0	.	.
O=C(NCc1ccncc1)c1ccc(NS(=O)(=O)c2ccc(F)cc2)cc1	.	-8	.	1	.	-3%	-5%
CCCN1CCC(NC(=O)Cc2cccc(C)c2)CC1	-7	-7	3	-1	2	.	.
O=C(c1ccco1)N1CCN(Cc2ccccc2F)CC1	80*	19	-23	75*	78*	?	?
CC1CCN(c2oc(-c3ccc(F)cc3)nc2C#N)CC1	3	-8	1	3	-1	.	.
Cc1cccc(S(=O)(=O)c2cn(Cc3ccccc3)c3cc(N4CCC(C)CC4)c(F)cc3c2=O)c1	.	.	5	.	-1	.	.
COc1ccc2c(c1)c1c(c(=O)n(Cc3ccccc3)c(=O)n1Cc1ccccc1Cl)n2C	.	.	-9	.	1	.	.
CN(c1ccc(C(=O)N2CCN(Cc3ccccc3)CC2)cc1)S(=O)(=O)c1ccccc1	61*	10	-24	?	67*	2%	?
COc1ccc(-n2c(SCC(=O)N3CCc4ccccc43)nc3c([nH]c4ccccc43)c2=O)cc1	.	.	12	.	1	.	.
O=C(NCc1ccc(F)cc1)c1ccc2c(=O)n3c(nc2c1)CCCCC3	-4	0	-1	-1	-1	.	.
COc1ccccc1/C=C/CN1CCN(c2ccccc2)CC1	77*	7	-26	12	77*	4%	?
CCOC(=O)C1CCN(Cc2cccc(OC)c2)CC1	44*	-3	-27	?	76*	-16%	24%
Cc1ccc(NC(=O)CN2CCN(c3ccccn3)CC2)c(Cl)c1	-16	-5	2	-6	0	.	.
Cn1c(=O)c(Oc2ccc(F)cc2)c(O)c2ccccc21	3	11	-16	9	50*	3%	-2%
COc1ccc([C@H]2CC(=O)C=C(c3cccc(OCc4ccccc4)c3)C2)cc1	9	-12	-7	-3	-1	-11%	-3%
Cc1ccc(CN2CCN(c3ccccc3)CC2)o1	70*	2	-11	?	49*	24%	?
SMILES	D2 antag	D2 PAM-1	D2 PAM-2	D2 ag-1	D2 ag-2	D3 arrestin ag	D2 ag-3
CCOc1ccc(CCNC(=O)c2ccc(-n3c(C)cc4c3CCC(C)C4)cc2)cc1OCC (stereo unspecified)	.	.	0	.	-1	.	.
CN(C)S(=O)(=O)c1cc(NC(=O)Cn2ccsc2=N)ccc1Cl	-13	30	-17	0	0	.	.
C/C(=N\OCc1ccc(C#N)cc1)c1ccccc1	-5	-3	11	1	0	.	.
COc1cc(OC)cc(C(=O)N2CCN(c3ccccn3)CC2)c1	-4	1	3	5	-1	.	.
COc1cc([C@H]2[C@@H]3CCCC[C@]3(O)CCN2CC(=O)Nc2ccc(C)cc2C)ccc1O	-4	2	-5	0	29	8%	-3%
CCc1ccccc1NC(=O)CSc1nc2c(oc3ccccc32)c(=O)n1-c1ccccc1F	.	.	0	.	0	.	.
COc1ccc(-c2c(-c3cc(OC)cc(OC)c3)n(C)c3ccc(-c4cccc5[nH]ccc45)cc23)cc1	2	-1	16	-2	0	0%	3%
CCOC(=O)C1CCN(Cc2cccc(OCc3ccccc3)c2)CC1	86*	22	-21	48*	74*	14%	?
CS(=O)(=O)c1ccc(C(=O)OC2CCOC2=O)cc1[N+](=O)[O-] (stereo unspecified)	6	-1	-2	-2	-2	.	.
O=C(CCCN1C(=O)/C(=C\c2cccs2)SC1=S)Nc1ccc(C(=O)O)cc1	.	-3	.	-3	.	.	.
O=C(c1ccco1)N1CCN=C1SCc1c(F)cccc1Cl	-8	-28	-10	-2	37*	-15%	-1%
Cc1ccc(NC(=O)CCNC(=O)Nc2ccccc2)cc1S(=O)(=O)N(C)C	17	-5	2	-3	0	.	.
Nc1c(Cl)c(Cl)nc(C(=O)OCC(=O)NC2CCCCC2)c1Cl	57*	?	-11	53*	64*	19%	?
O=C(CSc1nc2c([nH]c3ccccc32)c(=O)n1-c1ccccc1)Nc1cccc(C(F)(F)F)c1	.	.	-9	.	.	.	.
CC(C)Cn1c(=O)c2ccccc2n2c(CCC(=O)NC(C)c3ccccc3)nnc12 (stereo unspecified)	.	.	18	.	-1	.	.
O=C(NCCN1CCN(c2ccccc2)CC1)c1ccccc1F	72*	-17	-28	?	79*	?	15%
COc1ccccc1N1CCN(CC(=O)Nc2ccc(C)c(F)c2)CC1	-8	-37	0	-4	-1	.	.
Clc1ccc(CNC2CCN(Cc3ccccc3)CC2)cc1	-12	-13	1	-3	3	.	.
O=[N+]([O-])c1ccc(N2CCN(Cc3cccc([N+](=O)[O-])c3)CC2)cc1	-1	-5	-10	-4	2	.	.
COc1ccc(C(=O)N=C2SC3CS(=O)(=O)CC3N2Cc2ccccc2)cc1OC (stereo unspecified)	15	-5	25	-2	0	?	12%
